# p53ts 39C tox: qHTS Screen for Compounds that Selectively Target Cancer Cells with p53 Mutations: Cytotoxicity of p53ts Cells at the Nonpermissive Temperature; hit rate 1.5% among 130,000; Potency, µM (highest dose often 46.1 µM), inactives show at the highest dose activity change, negative = cell killing, most hits filed as cytotoxic; H1299-p53A138V viability at 39C, ATP luminescence, 24 h; also: % is scaled to controls: 0 for no effect and ±100 for the full control effect; nearly all actives have a fitted effect of over 55% in size
# p53ts 32C kill: qHTS Screen for Compounds that Selectively Target Cancer Cells with p53 Mutations: Cytotoxicity of p53ts Cells at the Permissive Temperature | H1299-p53A138V at 32C, ATP luminescence viability, 24 h | Potency, µM (highest dose often 46.1 µM), inactives show at the highest dose activity change, negative = cytotoxicity, most hits filed as cytotoxic | hit rate 0.93% among 130,000;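 also: 0% = DMSO and -100% = full killing by reference compound; nearly all actives have a fitted effect of over 55% in size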
#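 Cells: H1299 p53ts (A138V), 600/well, pre-incubated 16–30 h at 37C. Cpd up to 46 uM, 24 h, 32C. Readout: ATPlite luminescence, 20 min RT. Normalization: DMSO vs tamoxifen 100 uM. AC50 by Hill equation.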
# Imprint erasure: qHTS Assay for Compounds that Induce Erasure of Genomic Imprints; mouse ES Peg3-LacZ reporter, beta-gal luminescence, 40 h; Potency, µM (top dose mostly 60.7 µM), for the others: at the top dose activity change, positive = activation, hits mostly activators; hit rate 0.02% among 110,000
#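 Each well holds 300 Peg3LacZ-Neo (maternal) female ES cells incubated 40 h at 37C, 5% CO2. LacZ is measured by BetaGlo luminescence, with AC50 and maximum efficacy derived from dose-response curves.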
# IkB signaling: IkB Signaling; hit rate 0.04% among 110,000; Potency, µM (doses to about 57.1 µM), inactives show at the highest dose IkBa stabilization activation; AID 445, 2006; ABC-DLBCL IkBa-CBG/CBR dual luciferase ratio, 4 h; response scale: scaled: untreated 0%, proteasome inhibitor 100%; active = well fitted curve in the direction sought with a large enough effect in the signal ratio, not every such curve was filed as active; inconclusive = small, poorly fitted or top-dose-only effect, or a change in a side signal; the % refers to the signal ratio;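 also: the direction sought is a rising ratio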
#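 Curves were fitted separately to fusion (green), unfused (red) and ratio luminescence, then classed by r2, magnitude and activity. Cells: OCI-Ly3, 4 h compound plus doxycycline at 37C; 10 uM MG-132 defined full response.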
# * = called active by the depositor; ? = inconclusive; . = no result given; [ ] = another dose, or the depositor's remark. Sampled rows, rich in hits. Any-hit rate of the full collection: about 1.7%. Unless noted, calls follow the shape of the dose curve; as a rule, active = well fitted curve in the direction sought with a large enough effect; inconclusive = small, poorly fitted or top-dose-only effect, or another doubt; inactive = no such curve, though single readings can be large; an effect the other way counts as inactive or inconclusive. Potency is read from the fitted curve at half-maximal effect.
SMILES,p53ts 39C tox,p53ts 32C kill,Imprint erasure,IkB signaling
CCCCC#CC1C=CC(Oc2cc(OC)c(OC)c(OC)c2)C(CO)O1 (centres undefined),4.6%[9.22 µM],1.8%[9.22 µM],.,.
O=c1c2c(nc3c(-c4cccc5ccccc45)c[nH]n13)CCC2,-19.3%,?,?,?
Cc1ccc(CNS(=O)(=O)c2ccc3[nH]c4c(c3c2)CCCCC4)cc1,20µM*,-2.0%,-4.6%[10.9 µM],?
Cc1cccc(-n2ncc3c(N4CCCC(C)C4)ncnc32)c1 (centres undefined),2.51µM*,3.98µM*,-40.1%[10.9 µM],?
COc1cc(/C=C/C(=O)O)cc(OC)c1OC,2.1%,-7.2%,14.3%,.
Cn1c(-c2ccc(Br)o2)nc2cc(Br)ccc21,?,?,-86.4%,-0.9%
O=C1CC(c2ccc3c(c2)OCO3)Sc2nc3ccccc3n21 (centres undefined),12.6µM*,12.6µM*,-30.6%,?
CCCN1C(=O)C(O)(CC(=O)c2ccc(C(C)C)cc2)c2ccccc21 (centres undefined),?,2.1%,-1.1%[10.9 µM],?
N[C@H](CS(=O)O)C(=O)O,.,.,.,2.3%
Cc1ccccc1C(=O)Nc1cccc(N)c1,1.8%,-1.1%,-18.7%,5.2%
COCCn1c(C)cc(C(=O)COC(=O)c2n[nH]c3ccccc23)c1C,2µM*,1µM*,-87.0%,?
CCNC(=O)[C@H]1O[C@@H](n2cnc3c(N)nc(NCCc4ccc(CCC(=O)O)cc4)nc32)[C@H](O)[C@H]1O,.,.,0.0%,.
CS(=O)(=O)c1ncc(Cl)c(C(=O)Nc2ccc(N3CCOCC3)cc2)n1,?,12.6µM*,-72.7%,?
Cn1c(/C(C#N)=C/c2ccccc2Br)nc2ccccc21,?,10µM*,-14.1%[10.9 µM],?
CCOc1ccc(C(=O)c2cn(CC(=O)Nc3ccc(C)c(Cl)c3)c3ccc(OCC)cc3c2=O)cc1,16.1%,0.3%,-14.9%[10.9 µM],?
Cc1ccc(C(C)C)c(OCC(=O)Nc2c(C(=O)c3ccc(F)cc3)oc3ccccc23)c1,14.4%,4.5%,2.8%[10.9 µM],2.5%
O=C1N=C(N2CCOCC2)S/C1=C1\C(=O)N(Cc2ccccc2)c2ccc(Br)cc21,14.7%,7.5%,-7.9%,1.1%
COc1ccc(Cc2nnc(N/N=C/c3ccc(O)cc3)[nH]c2=O)cc1OC,2.82µM*,.,.,.
Cc1cccc(OCC(=O)Nc2ccc(-c3nc4cc(C)ccc4o3)c(O)c2)c1,10µM*,-25.4%,-6.3%[10.9 µM],3.0%
COc1ccc(NC(=O)CCCS(=O)(=O)c2nc(-c3ccccc3OC)cc(C(F)(F)F)n2)c(OC)c1,?,?,-19.0%[10.9 µM],?
c1ccc(-c2ccc(-c3nc(-c4ccccn4)no3)cc2)cc1,3.16µM*,1.58µM*,-93.9%,?
O=C1c2sc3nc4ccccc4n3c2C(=O)N1c1ccccc1Cl,-12.2%,-2.0%,-12.1%,?
c1ccc(-n2nnc3c(N4CCOCC4)ncnc32)cc1,12.6µM*,12.6µM*,-85.1%,?
CO[C@@H]1/C=C\O[C@]2(C)Oc3c(C)c(O)c4c(O)c(c(/C=N\N5CCN(C)CC5)c(O)c4c3C2=O)NC(=O)/C(C)=C\C=C/[C@H](C)[C@H](O)[C@H](C)[C@H](O)[C@H](C)[C@H](OC(C)=O)[C@@H]1C,.,.,.,-0.6%[11.4 µM]
CCOC(=O)CSc1nc2ccc(NC(=O)c3ccc(C)cc3)cc2s1,10µM*,12.6µM*,14.4%[10.9 µM],?
SMILES,p53ts 39C tox,p53ts 32C kill,Imprint erasure,IkB signaling
COC(=O)C1=C2N(Cc3ccccc3)C(C)=C(C(=O)OC)C(c3ccccc3)N2C(=O)[C@](O)(C(=O)OC)C1 (some centres undefined),-3.4%[9.22 µM],-0.3%[9.22 µM],.,.
Cc1ccc(Cn2c(CN3CCC(C(=O)NCCc4ccccc4)CC3)cc3ccccc32)cc1,?,-25.7%,-6.3%[10.9 µM],?
COC(=O)[C@H]1[C@@H]2C[C@H]3c4[nH]c5ccccc5c4CCN3C[C@@H]2CC[C@@H]1O,.,.,.,-0.3%[11.4 µM]
Cc1ccc(Cn2c(C(=O)Nc3cccc(Cl)c3)cc3sccc32)cc1,-10.7%,-9.4%,-4.2%[10.9 µM],?
CC(C)(C)C(=O)Nc1ccc(-c2nc3ccccc3s2)cc1,0.316µM*,0.316µM*,-74.0%[10.9 µM],-0.7%
Cc1ccc2[nH]c(C)c(CCNC(=O)c3cc4cc(Br)ccc4oc3=O)c2c1,8.6%,-4.7%,-1.8%[10.9 µM],0.4%
Cc1cccc(C(C)C)c1NC(=O)Cn1c(=O)oc2cc(S(=O)(=O)N3CCCC3)ccc21,1.3%,5.3%,-8.4%[10.9 µM],-1.0%
Cc1ccc(-n2ncc3c(NC(C)c4ccccc4)ncnc32)cc1 (centres undefined),?,?,-12.1%[10.9 µM],?
CCCCn1c(CN2CCOCC2)nc2c1c(=O)n(C)c(=O)n2C,3.98µM*,?,-37.3%,?
COc1ccc(NC(=O)Nc2cc(C)ccn2)cc1,6.31µM*,7.94µM*,-52.9%,3.5%
COc1cccc(-c2cc(=O)c3ccc(OC)cc3o2)c1,-16.2%,-12.5%,-20.0%,.
COc1ccc(/C=N\n2nnc3ccccc32)cc1,10µM*,12.6µM*,-94.2%,?
CCn1cc(C(=O)O)c(=O)c2ccc(Cc3ccccc3)nc21,.,.,.,-0.2%
COc1ccc(OCCn2c(=N)n(CCO)c3ccccc32)cc1,-16.9%,-2.2%,-13.4%,1.7%
Cc1ccc(-n2ncc3c(N4CCCCCC4)ncnc32)cc1,2.51µM*,3.16µM*,-45.6%[10.9 µM],1.9%
Cc1cc(Nc2ccccc2)nc(-c2ccccc2O)n1,0.2%,-12.0%,-20.5%,-0.4%
Cc1ccc(-n2ncc3c(N4CCN(c5ccc(F)cc5)CC4)ncnc32)cc1,-28.6%,9.5%,-7.8%[10.9 µM],?
CC(C)C(=O)NC(c1ccco1)c1ccc2cccnc2c1O (centres undefined),3.98µM*,-18.7%,-31.1%,?
COc1ccc(-c2cc(C(=O)NCc3ccc(F)cc3)c3c(-c4ccc(F)cc4)[nH]nc3n2)cc1OC,12.6µM*,?,-13.3%[10.9 µM],?
COc1cccc(NC(=O)c2oc3ccccc3c2NC(=O)c2ccc(OC(C)C)cc2)c1,10µM*,?,-16.0%[10.9 µM],0.8%
Cc1ccc(Cl)cc1-n1ncc2c(NC3CCCCC3)ncnc21,4.3%,-0.6%,-8.4%[10.9 µM],?
CC(C)Nc1ncnc2c1cnn2-c1ccc(Cl)cc1,15.8µM*,12.6µM*,-27.8%,?
CCN(c1ccccc1)C(CNS(=O)(=O)c1ccccc1)c1ccccc1 (centres undefined),?,22.7%,-12.5%[10.9 µM],1.7%
CN(C)c1ccc(NC(=S)c2ccccn2)cc1,2.51µM*,1.58µM*,-92.7%,?
CCOC(=O)C1CCCN(c2ncnc3c2cnn3-c2cccc(C)c2)C1 (centres undefined),-11.5%,-15.3%,-90.0%,1.3%
COc1ccc(O)c(C(=O)CC(=O)c2ccccc2)c1,12.6µM*,10µM*,-86.0%,15.7%
COc1cccc(NC(=O)c2oc3ccccc3c2NC(=O)c2ccc3c(c2)OCO3)c1,10µM*,10µM*,-2.9%,2.6%
CCOC(=O)Cc1csc(NC(=O)CSc2nnc(-c3ccc(C)cc3)o2)n1,7.94µM*,12.6µM*,-7.8%,0.5%
